Laboratory results from PubChem BioAssay (Tox21).
Several values for one entry are separate records, joined by “and”; a condition that tells them apart may be missing. Identical values can stand only once. Inconclusive results are not listed. A call without a number means that no potency is given here. A structure can be active in one record and inactive in another. Activity calls are given as the source filed them. The call rests on the fitted dose curve; in most records, active means well fitted curve in the direction sought with a large enough effect in the repeat runs; inconclusive means weak or mixed curves; inactive means no such curve, though single readings can be large; an effect the other way counts as inactive or inconclusive.

Tests used:
[1] = target: Cytochrome P450 2C9 (Homo sapiens) (UniProt P11712); assay: Cytochrome P450 Family 2 Subfamily C Member 9 (CYP2C9) small molecule antagonists: luciferase reporter qHTS assay (AID 1671198); settings: P450-Glo CYP2C9 enzyme assay, luciferin luminescence; series mostly up to 115 µM; further: potency means the concentration at half of the fitted maximal effect
Chain of Cytochrome P450 2C9 (Homo sapiens) (P11712 whole entry, looked up): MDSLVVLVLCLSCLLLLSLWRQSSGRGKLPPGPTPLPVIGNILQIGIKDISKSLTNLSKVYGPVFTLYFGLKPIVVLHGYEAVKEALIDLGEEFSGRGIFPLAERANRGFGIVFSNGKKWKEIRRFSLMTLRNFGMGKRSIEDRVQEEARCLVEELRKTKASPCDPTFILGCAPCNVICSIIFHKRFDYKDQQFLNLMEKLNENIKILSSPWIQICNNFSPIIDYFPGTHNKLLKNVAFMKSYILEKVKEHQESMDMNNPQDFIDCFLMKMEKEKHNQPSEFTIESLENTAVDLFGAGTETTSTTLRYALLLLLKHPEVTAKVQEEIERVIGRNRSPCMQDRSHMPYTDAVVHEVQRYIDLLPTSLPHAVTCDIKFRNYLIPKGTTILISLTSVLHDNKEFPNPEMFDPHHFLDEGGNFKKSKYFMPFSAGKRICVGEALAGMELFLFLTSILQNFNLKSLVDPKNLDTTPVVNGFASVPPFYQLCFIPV
In short: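 Enzyme-substrate mix preincubated with compound 10 min at room temperature; reaction started with NADPH regeneration solution, 1 h 37C. Luminescent luciferin product read after 20 min detection reagent.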

[2] = target: Cytochrome P450 1A2 (Homo sapiens) (UniProt P05177); assay: Cytochrome P450 Family 1 Subfamily A Member 2 (CYP1A2) small molecule antagonists: luciferase reporter qHTS assay (AID 1671199); settings: P450-Glo CYP1A2 enzyme, luciferin luminescence, 1 h; series mostly up to 115 µM; further: potency means the concentration at half of the fitted maximal effect
Chain of Cytochrome P450 1A2 (Homo sapiens) (P05177 whole entry, looked up): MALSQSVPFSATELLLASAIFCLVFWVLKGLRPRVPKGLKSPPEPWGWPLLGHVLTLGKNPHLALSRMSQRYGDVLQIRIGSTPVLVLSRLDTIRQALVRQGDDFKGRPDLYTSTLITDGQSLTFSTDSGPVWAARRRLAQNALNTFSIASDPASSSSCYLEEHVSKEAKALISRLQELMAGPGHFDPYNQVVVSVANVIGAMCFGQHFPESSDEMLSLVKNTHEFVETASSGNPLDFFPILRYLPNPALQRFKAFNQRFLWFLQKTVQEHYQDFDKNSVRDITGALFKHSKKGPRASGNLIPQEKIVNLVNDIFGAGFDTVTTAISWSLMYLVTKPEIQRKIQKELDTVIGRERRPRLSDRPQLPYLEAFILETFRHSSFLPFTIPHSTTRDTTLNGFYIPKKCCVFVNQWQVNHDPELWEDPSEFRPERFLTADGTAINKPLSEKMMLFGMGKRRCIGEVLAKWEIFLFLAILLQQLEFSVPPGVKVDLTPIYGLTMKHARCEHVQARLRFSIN
In short: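 Compounds were incubated with CYP1A2 and a luminogenic proluciferin substrate for 10 min at room temperature before the reaction was started with NADPH regeneration solution. After 1 h, detection reagent was added and light output, proportional to CYP activity, was recorded.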

[3] = target: Voltage-gated inwardly rectifying potassium channel KCNH2 (Homo sapiens) (UniProt Q12809); assay: Human Ether-a-go-go-Related Gene (hERG) channel small molecule antagonists: fluorescence cell-based qHTS assay (AID 1671200); settings: hERG-U2OS cells, FluxOR thallium flux fluorescence; series mostly up to 76.8 µM;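 further: hERG-expressing U2OS cells given a thallium stimulus after FluxOR II dye loading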
Chain of Voltage-gated inwardly rectifying potassium channel KCNH2 (Homo sapiens) (Q12809 whole entry, looked up): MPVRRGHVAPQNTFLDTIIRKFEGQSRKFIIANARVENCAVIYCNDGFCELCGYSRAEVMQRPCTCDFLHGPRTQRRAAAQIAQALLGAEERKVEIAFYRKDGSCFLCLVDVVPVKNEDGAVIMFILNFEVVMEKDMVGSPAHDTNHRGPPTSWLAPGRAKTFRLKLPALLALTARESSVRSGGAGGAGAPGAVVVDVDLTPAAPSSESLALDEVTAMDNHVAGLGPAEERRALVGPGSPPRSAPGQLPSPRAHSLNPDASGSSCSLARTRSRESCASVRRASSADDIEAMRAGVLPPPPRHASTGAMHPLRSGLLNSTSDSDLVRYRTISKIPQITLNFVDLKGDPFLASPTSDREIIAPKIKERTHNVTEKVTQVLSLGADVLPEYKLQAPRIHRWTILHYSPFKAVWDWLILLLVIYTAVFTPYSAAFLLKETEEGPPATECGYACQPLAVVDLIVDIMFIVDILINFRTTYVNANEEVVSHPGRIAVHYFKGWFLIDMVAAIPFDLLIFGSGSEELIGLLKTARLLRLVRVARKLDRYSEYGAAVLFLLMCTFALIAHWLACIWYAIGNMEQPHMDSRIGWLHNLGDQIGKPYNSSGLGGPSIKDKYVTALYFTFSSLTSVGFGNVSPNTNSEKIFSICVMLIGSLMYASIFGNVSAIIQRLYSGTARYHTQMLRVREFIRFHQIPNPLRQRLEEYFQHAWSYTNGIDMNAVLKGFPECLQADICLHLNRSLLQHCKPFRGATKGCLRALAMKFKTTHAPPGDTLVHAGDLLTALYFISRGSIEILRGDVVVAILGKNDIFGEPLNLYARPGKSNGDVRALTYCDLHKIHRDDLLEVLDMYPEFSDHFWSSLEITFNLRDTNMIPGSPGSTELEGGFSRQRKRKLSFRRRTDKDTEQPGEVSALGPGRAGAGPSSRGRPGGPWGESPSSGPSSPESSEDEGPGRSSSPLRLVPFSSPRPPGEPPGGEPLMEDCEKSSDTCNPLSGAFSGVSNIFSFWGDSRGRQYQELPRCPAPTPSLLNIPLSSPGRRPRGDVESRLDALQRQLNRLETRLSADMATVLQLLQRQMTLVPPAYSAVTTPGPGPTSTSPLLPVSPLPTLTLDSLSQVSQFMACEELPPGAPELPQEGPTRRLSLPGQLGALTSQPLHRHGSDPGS
In short: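 U2OS cells expressing the channel were plated at 1000 cells/well, incubated overnight at 37 C, then loaded with FluxOR II thallium-sensitive dye for 1 h at room temperature in the dark, with a further 10 min at room temperature before stimulation.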

[4] = target: Cytochrome P450 3A4 (Homo sapiens) (UniProt P08684); assay: Cytochrome P450 Family 3 Subfamily A Member 4 (CYP3A4) small molecule antagonists: luciferase reporter qHTS assay (AID 1671201); settings: P450-Glo CYP3A4 enzyme, luciferin luminescence, 1 h; series mostly up to 115 µM
Chain of Cytochrome P450 3A4 (Homo sapiens) (P08684 whole entry, looked up): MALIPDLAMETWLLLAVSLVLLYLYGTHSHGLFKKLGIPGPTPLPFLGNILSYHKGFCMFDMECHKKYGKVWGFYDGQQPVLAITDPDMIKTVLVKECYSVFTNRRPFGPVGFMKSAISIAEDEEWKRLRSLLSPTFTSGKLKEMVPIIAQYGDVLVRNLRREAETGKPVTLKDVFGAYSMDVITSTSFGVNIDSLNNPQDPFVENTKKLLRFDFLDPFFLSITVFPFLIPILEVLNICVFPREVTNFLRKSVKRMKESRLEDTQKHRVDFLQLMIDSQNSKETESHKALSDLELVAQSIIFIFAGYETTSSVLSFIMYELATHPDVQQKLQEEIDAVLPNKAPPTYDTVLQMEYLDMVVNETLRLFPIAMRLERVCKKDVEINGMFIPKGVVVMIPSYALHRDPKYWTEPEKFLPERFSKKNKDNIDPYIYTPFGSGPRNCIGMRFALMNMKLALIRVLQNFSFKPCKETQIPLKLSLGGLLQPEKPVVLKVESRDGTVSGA
In short: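 P450-Glo CYP3A4 system with proluciferin substrate; compounds preincubated 10 min RT with enzyme-substrate mix, then NADPH regeneration added for 1 h RT. Detection reagent 20 min, luminescence read as relative luminescence units.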
Further: nearly all actives have a fitted effect of over 50% in size.

Row | Structure (SMILES) | Potency [1] | Potency [2] | outcome [3] | Potency [4]
1 | Nc1ccc(C(=O)O)cc1 | inactive | inactive | inactive | inactive
2 | CCCC(O)C(CC)CO (stereo unspecified) | inactive | inactive | inactive | inactive
3 | O=C(O)CCCCC(=O)O | inactive | inactive | inactive | inactive
4 | O=C(O)CS | inactive | inactive | inactive | inactive
5 | C1N2CN3CN1CN(C2)C3 | inactive | inactive and 15.5 µM (active) | inactive | inactive
6 | CCCCC1C(=O)N(c2ccccc2)N(c2ccccc2)C1=O | 9.96 µM (active) and 31.7 µM (active) and 17.4 µM (active) | inactive | inactive | –
7 | O=c1cc[nH]c(=S)[nH]1 | 40.2 µM (active) and inactive | 71.5 µM (active) and 36.7 µM (active) and 24.5 µM (active) | inactive | inactive
8 | O=C1CN(/N=C/c2ccc([N+](=O)[O-])o2)C(=O)N1 | inactive | inactive | inactive | inactive
9 | OCCc1ccccc1 | inactive | inactive | inactive | inactive
10 | NC(=O)c1cnccn1 | inactive | inactive | inactive | inactive
11 | CC(C)[C@@H]1CC[C@@H](C)C[C@H]1O | inactive | inactive | inactive | inactive
12 | Cc1ccc(C)c(OCCCC(C)(C)C(=O)O)c1 | 31.9 µM (active) and 35.6 µM (active) and 17.4 µM (active) | 71 µM (active) and inactive | inactive | inactive
13 | Cc1cn([C@H]2C[C@H](N=[N+]=[N-])[C@@H](CO)O2)c(=O)[nH]c1=O | 63.3 µM (active) and inactive | inactive | inactive | inactive
